Measurements reported in ChEMBL document CHEMBL4513216, “Probing the Open Global Health Chemical Diversity Library for Multistage-Active Starting Points for Next-Generation Antimalarials” (ACS Infect Dis, 2020).
Out of some 68,000 compounds screened, about 2,700 (4%) showed an effect of 50% or more. The full list was thinned out, with strong results kept by preference.

Tested on: Plasmodium berghei
Assay: Screen against P. berghei liver stage (PbLuc), transformed with Luciferase, at 2uM
Assay type: functional, HepG2
Conditions: tested at 2 uM

Question: For `O=C(Nc1nc(-c2ccccc2)ns1)N1CCC(CO)CC1`, which INHIBITION is on record?
Answer: 7.72%

Question: `CC(C)OCCn1nnnc1Cc1ccc(Br)cc1` was tested. Which INHIBITION did it give?
Answer: -21.99%

Question: How did the INHIBITION turn out when `CCN1CCC2(CCN(c3ncccn3)CC2)C1=O` was run?
Answer: 32.05%

Question: Which INHIBITION does the source give for `NC(=O)c1ccc(N2CCN(Cc3c(Cl)cncc3Cl)CC2)nc1` here?
Answer: -20.93%

Question: For `O=C1CCC2(CCN(Cc3cscn3)CC2)CN1CCCO`, which INHIBITION is on record?
Answer: -8.8%

Question: How did the INHIBITION turn out when `Cc1csc(C(C)(C)NCCOc2ccc(CC#N)cc2)n1` was run?
Answer: 30.06%

Question: For `CC(C)C(C)(O)CNc1cccc(F)c1C#N` (centres undefined), which INHIBITION is on record?
Answer: 28.1%

Question: `CCc1nc(CN2CCCC(NCc3nc(C)c(C)o3)C2)no1` (centres undefined) was tested. Which INHIBITION did it give?
Answer: 36.73%

Question: For `CC(C)OCCNC1(c2ccc(Cl)cc2)CCOCC1`, which INHIBITION is on record?
Answer: -17.01%

Question: Which INHIBITION does the source give for `CCOc1ncccc1CNCc1c(C(C)C)nn(C)c1N(C)C` here?
Answer: 74.35%

Question: With `COC(=O)C1CN(CC(=O)Nc2ccccc2Cl)c2ccccc21` (centres undefined) as the compound, how does the INHIBITION read?
Answer: 57.34%

Question: Which INHIBITION does the source give for `O=C(CC1=CCCCC1)N1CCC(Cn2cc(CCO)nn2)CC1` here?
Answer: -8.21%

Question: With `COCCCN1CCN(c2ncnc3nc(C)cc(C)c23)CC1` as the compound, how does the INHIBITION read?
Answer: 19.27%

Question: Which INHIBITION does the source give for `CCn1ccc(NS(=O)(=O)c2cccc(COC)c2)n1` here?
Answer: -85.71%

Question: With `Cc1[nH]/c(=N\C(=O)c2csc(NC3CCCC3)n2)sc1C` as the compound, how does the INHIBITION read?
Answer: 34.93%

Question: With `OCC1CCCCN1CCn1ccnc1-c1ccc2c(c1)OCCO2` (centres undefined) as the compound, how does the INHIBITION read?
Answer: 63.46%

Question: `CC(Cn1cccn1)NCc1nc(-c2cccs2)no1` (centres undefined) was tested. Which INHIBITION did it give?
Answer: 51.21%

Question: `Cn1ccnc1SCCNC1CCN(c2nc3ccccc3s2)CC1` was tested. Which INHIBITION did it give?
Answer: -11.8%

Question: `COc1c(C2CCCN2Cc2nccn2C)c(C)nn1C` (centres undefined) was tested. Which INHIBITION did it give?
Answer: 56.47%

Question: Which INHIBITION does the source give for `CCn1nc(C)cc1C(=O)N1CC[C@H](OC)[C@H]2CN(CC3CC3)C[C@H]21` here?
Answer: 24.51%

Question: Which INHIBITION does the source give for `CN(C)C(=O)CN1C[C@H]2CC[C@@H](C1)N(Cc1ccccc1OCCO)C2` here?
Answer: 5.28%

Question: With `CC(C#N)CN(C)Cc1cc(Cl)cc2cccnc12` (centres undefined) as the compound, how does the INHIBITION read?
Answer: 28.91%

Question: For `Cc1ccc(CNC(CN2CCN(C)CC2)c2ccccc2)cc1` (centres undefined), which INHIBITION is on record?
Answer: -10.6%

Question: How did the INHIBITION turn out when `NCCn1cc(C(=O)NCc2ccccc2Cn2cccn2)nn1` was run?
Answer: 62.3%

Question: With `O=C(CC1CCCC1)N1CCC(c2nnc(-c3ccccn3)o2)CC1` as the compound, how does the INHIBITION read?
Answer: 9.09%

Question: With `c1ccc2sc(CN3CCOC(Cn4cncn4)C3)nc2c1` (centres undefined) as the compound, how does the INHIBITION read?
Answer: 5.72%

Question: Which INHIBITION does the source give for `COc1c(C(=O)N2CCOC(c3cccs3)C2)c(C)nn1C` (centres undefined) here?
Answer: -11.34%

Question: Which INHIBITION does the source give for `Cc1nn(C)cc1S(=O)(=O)N[C@@H]1CCC[C@@H](n2ccnc2)[C@@H]1O` here?
Answer: 45.48%

Question: With `Cn1cc(-c2nnn3c2COC(CNCc2ccncc2)C3)cn1` (centres undefined) as the compound, how does the INHIBITION read?
Answer: -42.69%

Question: With `COc1ccccc1C(NC(=O)CN(C)C(C)C)c1noc(C)n1` (centres undefined) as the compound, how does the INHIBITION read?
Answer: 1.8%

Question: How did the INHIBITION turn out when `O=C(NCc1ccccc1)N1CCC2(CC(=O)N(c3ccsc3)C2)C1` (centres undefined) was run?
Answer: 18.86%

Question: For `C=C(C)COc1cccc(CN(C)C(C)c2nccs2)c1` (centres undefined), which INHIBITION is on record?
Answer: -10.78%

Question: How did the INHIBITION turn out when `Cc1ccc(N2CCC3(CN(Cc4cccs4)CCC3(F)F)C2)nn1` (centres undefined) was run?
Answer: -17.41%

Question: How did the INHIBITION turn out when `COc1c(Br)c(C(=O)NC2CCCC2)nn1C` was run?
Answer: 32.75%

Question: How did the INHIBITION turn out when `COCCCC(=O)Nc1[nH]nc(-c2ccncc2)c1C` was run?
Answer: 1.03%

Question: Which INHIBITION does the source give for `COc1cccc(-c2noc(C3CCN(Cc4ccc(C)cc4)C3)n2)c1` (centres undefined) here?
Answer: 58.96%

Question: With `CC(C(=O)NCCc1cccs1)N1CCC(n2ccnc2)CC1` (centres undefined) as the compound, how does the INHIBITION read?
Answer: -22.69%

Question: `Cc1cccc2[nH]cc(CC(=O)N3CCC(Nc4cccnn4)CC3)c12` was tested. Which INHIBITION did it give?
Answer: 64.16%

Question: How did the INHIBITION turn out when `CCC1(CC)Cc2ccccc2-c2nc(CN(C)C)nc(O)c21` was run?
Answer: 29.02%

Question: For `Cc1cc2n(n1)CCN(c1nc(N)nc3c1CCNCC3)C2`, which INHIBITION is on record?
Answer: 17.6%

Question: For `O=C1CCC2(CCC(NC3CCOC3)CC2)N1Cc1ccncc1` (centres undefined), which INHIBITION is on record?
Answer: 56.76%

Question: With `Cc1cnnn1Cc1nnn2c1CN(Cc1cccs1)CCC2` as the compound, how does the INHIBITION read?
Answer: 12.29%

Question: How did the INHIBITION turn out when `Cc1n[nH]c(C)c1CC(=O)NCCc1ccccc1` was run?
Answer: 25.21%

Question: Which INHIBITION does the source give for `COCCOc1ccc(NC(=O)C2CC(=O)N(C3CC3)C2)cn1` (centres undefined) here?
Answer: -45.07%

Question: How did the INHIBITION turn out when `Cn1cc2c(n1)C(CNC1CCOCC1)OCC2` (centres undefined) was run?
Answer: -10.78%

Question: Which INHIBITION does the source give for `CSc1ccccc1NC(=O)C1CSc2ncc(C)c(=O)n2C1` (centres undefined) here?
Answer: -35.92%

Question: `COC(=O)C(NC(=O)COC1CCCCC1)c1ccccc1` (centres undefined) was tested. Which INHIBITION did it give?
Answer: 54.52%

Question: For `CC(C)(C)n1cc(C(=O)N2CCN(Cc3cccnc3)CC2)cn1`, which INHIBITION is on record?
Answer: -3.57%

Question: For `COc1nc2c(cc1C(=O)NCCCc1nnc(N)s1)CCC2`, which INHIBITION is on record?
Answer: 38.32%

Question: `CCn1nc(C)c(CCNC(=O)C2CCCN(C(=O)N(C)C)C2)c1C` (centres undefined) was tested. Which INHIBITION did it give?
Answer: -17.7%

Question: With `CC(C)(C)C(NC(=O)CCS(C)(=O)=O)c1ccc(F)cc1F` (centres undefined) as the compound, how does the INHIBITION read?
Answer: 41.84%

Question: For `CCOCCN1CCO[C@H]2[C@H](OCc3ccccn3)CC[C@@H]21`, which INHIBITION is on record?
Answer: 55.07%

Question: For `COC[C@@]12CCO[C@@H]1CCN(C(=O)Cc1ccccc1F)C2`, which INHIBITION is on record?
Answer: -26.85%

Question: `Cc1nc(COC[C@]23COC[C@H]2CN(Cc2ccoc2)C3)cs1` was tested. Which INHIBITION did it give?
Answer: 18.57%

Question: `COC[C@]1(O)CCN(c2cc(N3CCOCC3)ncn2)CC1(C)C` was tested. Which INHIBITION did it give?
Answer: -18.81%

Question: For `Cc1cc(NC(=O)CN2CCCC2c2noc(C3CC3)n2)n(C)n1` (centres undefined), which INHIBITION is on record?
Answer: -30.39%

Question: How did the INHIBITION turn out when `COc1ccc(C(=O)NCCCNc2ncccn2)cc1F` was run?
Answer: 5.28%

Question: How did the INHIBITION turn out when `CCCC(NC(=O)c1cc(C)ccc1O)c1nnn[nH]1` (centres undefined) was run?
Answer: -7.9%

Question: For `O=C(NCc1nnc2n1CCCC2)N1CCc2sccc2C1`, which INHIBITION is on record?
Answer: 53.11%

Question: With `Cc1nc(CN2C[C@H]3C[C@H](C(=O)NCC4CC4)N(C)[C@H]3C2)cs1` as the compound, how does the INHIBITION read?
Answer: 55.66%

Question: How did the INHIBITION turn out when `Cc1ccc(CC(=O)N2CCCC(n3nc(C)cc3C)C2)cn1` (centres undefined) was run?
Answer: 5.59%

Question: Which INHIBITION does the source give for `O=C(NCCN1CCCCC1)c1ccoc1` here?
Answer: 6.12%

Question: With `N[C@H]1CN(C(=O)c2ccccc2OCc2ccccc2)C[C@@H]1C1CC1` as the compound, how does the INHIBITION read?
Answer: 13.86%

Question: Which INHIBITION does the source give for `CCOCCC(=O)Nc1ccnn1-c1ccc(Cl)cc1` here?
Answer: -24.07%

Question: How did the INHIBITION turn out when `CS(=O)(=O)NCc1cc(=O)n2c(n1)CN(CC1CC1)CCC2` was run?
Answer: 33.12%

Question: With `CCOC(=O)c1nc(COc2c(C)occc2=O)no1` as the compound, how does the INHIBITION read?
Answer: 54.13%

Question: Which INHIBITION does the source give for `COc1ccc(Cl)cc1NC(=O)CCNc1ccc(C#N)cn1` here?
Answer: 9.27%

Question: Which INHIBITION does the source give for `O=C(CCCC(=O)NCc1cccc(Br)c1)NCCN1CCCC1` here?
Answer: -32.11%

Question: For `Cc1ncsc1CN1CCn2c(COCC3CC3)cnc2C1C` (centres undefined), which INHIBITION is on record?
Answer: -21.27%
